EBI2 antag: EBI2 (human) antagonism; P32249; EBI2 beta-arrestin recruitment, luminescence, 7a,25-OHC stimulated; inhibition, % at 5 µM; hit rate 0.81% among 360,000; AID 651636; in the data active = inhibition above about 38%;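 also: enzyme fragment complementation signal reports receptor beta-arrestin coupling in cells; 0% = agonist plus DMSO wells and 100% = wells without agonist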
Target sequence (P32249 whole entry, looked up, the tested form may be a part): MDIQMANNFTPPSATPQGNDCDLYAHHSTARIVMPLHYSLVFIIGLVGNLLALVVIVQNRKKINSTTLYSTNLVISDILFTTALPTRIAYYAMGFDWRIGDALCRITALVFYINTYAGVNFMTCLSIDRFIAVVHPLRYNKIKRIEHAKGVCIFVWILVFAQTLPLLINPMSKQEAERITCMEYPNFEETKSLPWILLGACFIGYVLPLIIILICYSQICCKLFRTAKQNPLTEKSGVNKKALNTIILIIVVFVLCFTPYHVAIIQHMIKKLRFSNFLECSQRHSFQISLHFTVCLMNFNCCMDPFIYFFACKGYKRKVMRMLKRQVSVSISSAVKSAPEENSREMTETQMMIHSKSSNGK
PfHsp90 set2: growth inhibition of yeast expressing Plasmodium Hsp90. S. cerevisiae expressing PfHsp90, BacTiter-Glo ATP, 48 h; yeast lacking PDR1 and PDR3 efflux regulators. inhibition, % at 9.4 µM. hit rate 0.32% among 310,000. AID 504621;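 active = every replicate shows inhibition above about 80%, whatever the replicate mean, limit read from the data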;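 also: 0% = DMSO neutral controls and 100% = 20 µM radicicol positive controls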
tim10-1 inh: growth inhibitors of tim10-1 mutant yeast. S. cerevisiae tim10-1 ts strain growth, BacTiter-Glo, 24 h. inhibition, % at 20 µM. hit rate 2.2% among 330,000. AID 463190;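 active = inhibition of at least 40%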;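 also: mutant grown at 25 °C; 0% = DMSO wells with yeast and 100% = wells holding no yeast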
SKKanGAS inh: inhibitors of SKKanGAS S. pyogenes growth in kanamycin (SK-promoter or general growth effect) | BacTiter-Glo, 6 h | hit rate 1.3% among 300,000 | inhibition, % at 7.5 µM | AID 1662;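 active = mean replicate score, as percent of positive control median, at least 50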;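 also: strain carries kanamycin resistance gene driven by streptokinase promoter and grows in 40 µg/ml kanamycin; loss of luminescence reflects streptokinase promoter inhibition or plain growth inhibition; 0% = median of DMSO wells and 100% = positive control at its reference dose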
tim23-1 inh: inhibits growth of tim23-1 mutant yeast; S. cerevisiae tim23-1 growth, BacTiter-Glo luminescence, 24 h; inhibition, % at 20 µM; hit rate 1.3% among 330,000;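 active = growth inhibition of the mutant yeast at or above 50%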;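 also: temperature-sensitive mutant grown at 25 °C; plate controls were DMSO-treated mutant yeast for no effect and medium wells lacking yeast for full effect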
TIM10 inh: TIM10 yeast growth inhibition; S. cerevisiae TIM10 strain growth, BacTiter-Glo luminescence, 24 h; inhibition, % at 10 µM; hit rate 1.4% among 330,000; AID 463195;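 active = inhibition of 40% or more at the single tested concentration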;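 also: wild-type TIM10 isogenic control strain grown at permissive 25 °C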
EBI2 conf: confirmation of human EBI2 receptor antagonists; shares compounds with EBI2 antag; EBI2 beta-arrestin luminescence, 7a,25-OHC antagonism; inhibition, % at 5 µM; hit rate 29% among 2,400;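 active = inhibition of at least 50%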
EBI2 ag: activates EBI2, counter-screen for EBI2 antagonists. 2,400 tested, under 10 active. shares compounds with EBI2 antag. EBI2-expressing cells, agonist mode, luminescence, 60 min; 0% vehicle, 100% 7α,25-dihydroxycholesterol control. activation, % at 5 µM;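 active = activation of at least 50%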
bGal cs: inhibits E. coli beta-galactosidase, counter-screen for EBI2 antagonists; shares compounds with EBI2 antag; purified beta-galactosidase, luminescent Galacton Star, 15 min; inhibition, % at 5 µM; hit rate 1% among 2,400; AID 652176;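 active = replicate-average signal at least 3 plate SD below neutral wells, shown as high inhibition, flagging enzyme-inhibiting false positives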;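 also: 0% = DMSO wells with enzyme and 100% = wells lacking enzyme; higher means stronger loss of beta-gal luminescence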
Active calls of the source: *. A selection: hits, their analogues and other compounds. The true share with any hit is near 4.7%.

What do the screens show for `CCOC(=O)N1CCN(C(=O)COc2cc(C)c(Cl)c(C)c2)CC1`?
EBI2 antag: 83*; PfHsp90 set2: 0; tim10-1 inh: 13; SKKanGAS inh: -5; tim23-1 inh: 12; TIM10 inh: 13; EBI2 conf: 63*; EBI2 ag: 1; bGal cs: -2

How did CC(C)(C)c1ccc(S(=O)(=O)NC(=O)C2(C)CCN2C(=O)C2(c3ccccc3)CC2)cc1 (stereo not drawn) do in these assays?
EBI2 antag: -11

Results for CCOC(=O)c1c(CN(C)C)n(-c2ccccc2)c2cc(Br)c(OC)cc12 ?
EBI2 antag: -9; PfHsp90 set2: 24; tim10-1 inh: 28; SKKanGAS inh: -4; tim23-1 inh: 31; TIM10 inh: 24

Results for O=C(OCC(=O)N1CCCC1=O)c1cccc([N+](=O)[O-])c1 ?
EBI2 antag: -7; PfHsp90 set2: -6; tim10-1 inh: -4; SKKanGAS inh: 2; tim23-1 inh: 7; TIM10 inh: -6

How did CCOc1ccc(NC(=O)CC2CC(C)(C)OC2=O)cc1 (stereo not drawn) do in these assays?
EBI2 antag: -8; PfHsp90 set2: 2; tim10-1 inh: 4; SKKanGAS inh: -3; tim23-1 inh: 6; TIM10 inh: 3

Results for O=C(CSc1ccc(Cl)cc1)Nc1ccccc1N1CCN(C(=O)c2ccc(Cl)cc2)CC1 ?
EBI2 antag: 43*; PfHsp90 set2: -9; tim10-1 inh: 30; SKKanGAS inh: 32; tim23-1 inh: 23; TIM10 inh: 24; EBI2 conf: 14; EBI2 ag: 0; bGal cs: 5

Results for Cc1cc(=O)[nH]c(SCC(=O)N(CCC#N)c2ccccc2)c1C#N ?
EBI2 antag: 1; PfHsp90 set2: 10; tim10-1 inh: 1; tim23-1 inh: 13; TIM10 inh: 1

How did O=C(CN(Cc1ccco1)C(=O)CCC(=O)Nc1ccccn1)NCc1ccccc1 do in these assays?
EBI2 antag: -4; PfHsp90 set2: 17; tim10-1 inh: -3; SKKanGAS inh: 0; tim23-1 inh: -2; TIM10 inh: -11

What do the screens show for `COc1ccc(C(=O)N2CCN(c3nc(C4CC4)nc4sc(C)c(C)c34)CC2)cc1`?
EBI2 antag: 49*; PfHsp90 set2: 14; tim10-1 inh: 10; SKKanGAS inh: 11; tim23-1 inh: 30; TIM10 inh: 11; EBI2 conf: 19; EBI2 ag: 0; bGal cs: 1

What do the screens show for `Cc1[nH]c2ccc(C(=O)N3CCN(c4ccccn4)CC3)cc2c1C`?
EBI2 antag: 41*; PfHsp90 set2: -6; tim10-1 inh: 30; SKKanGAS inh: 4; tim23-1 inh: 23; TIM10 inh: 20; EBI2 conf: 39; EBI2 ag: 1; bGal cs: 8

What do the screens show for `Cc1ccc(SCCNC(=O)CN(c2ccc3c(c2)OCO3)S(C)(=O)=O)cc1`?
EBI2 antag: 71*; PfHsp90 set2: -2; tim10-1 inh: 0; SKKanGAS inh: -4; tim23-1 inh: 4; TIM10 inh: -1; EBI2 conf: 58*; EBI2 ag: 1; bGal cs: 5

How did Cc1cc(C(=O)Nc2ccc(S(=O)(=O)N3CCOCC3)cc2)ccc1[N+](=O)[O-] do in these assays?
EBI2 antag: 5; PfHsp90 set2: 7; tim10-1 inh: 25; SKKanGAS inh: -5; tim23-1 inh: 23; TIM10 inh: 1

How did COc1ccc2[nH]c(C(=O)N3CCN(Cc4ccccc4)CC3)cc2c1OC do in these assays?
EBI2 antag: 52*; PfHsp90 set2: 11; tim10-1 inh: 4; SKKanGAS inh: -11; tim23-1 inh: 29; TIM10 inh: 14; EBI2 conf: 17; EBI2 ag: 0; bGal cs: -10

What do the screens show for `COc1cc(Cl)c(C)cc1NC(=O)CN1CCN(C(=O)C2CC2)CC1`?
EBI2 antag: -11; PfHsp90 set2: -20; tim10-1 inh: 11; tim23-1 inh: 20; TIM10 inh: 7

Results for COc1ccccc1/C=C/C(=O)N1CCN(S(=O)(=O)c2cc(C)ccc2C)CC1 ?
EBI2 antag: 85*; PfHsp90 set2: -25; tim10-1 inh: 24; tim23-1 inh: 48; TIM10 inh: 37; EBI2 conf: 76*; EBI2 ag: -1; bGal cs: -20

Results for CN(C)S(=O)(=O)c1ccc(S(=O)(=O)NCc2ccc3c(c2)OCO3)cc1 ?
EBI2 antag: -1; PfHsp90 set2: 17; tim10-1 inh: 4; SKKanGAS inh: -1; tim23-1 inh: 4; TIM10 inh: 5

How did Cc1ccc(Nc2ccc(C(=O)NC3CCCCC3)cn2)cc1 do in these assays?
EBI2 antag: 84*; PfHsp90 set2: 14; tim10-1 inh: -3; SKKanGAS inh: 8; tim23-1 inh: 18; TIM10 inh: 7; EBI2 conf: 58*; EBI2 ag: 0; bGal cs: -11

Results for Cc1cccc(C)c1NC(=O)C1(C)CCC(=O)N1C1CCN(Cc2ccccc2)CC1 (stereo not drawn) ?
EBI2 antag: -8

How did O=C(COc1ccc(Br)cc1)NC(=S)Nc1ccccc1N1CCOCC1 do in these assays?
EBI2 antag: -8; PfHsp90 set2: 0; tim10-1 inh: 17; SKKanGAS inh: 5; tim23-1 inh: 10; TIM10 inh: 2

Results for COc1cc(C(=O)NCCOc2ccc(Cl)cc2)ccc1OCc1c(C)noc1C ?
EBI2 antag: 72*; PfHsp90 set2: 20; tim10-1 inh: 7; tim23-1 inh: 11; TIM10 inh: 5; EBI2 conf: 56*; EBI2 ag: 0; bGal cs: -3

How did Cc1cccc(C(=O)NCCc2ccccc2)c1 do in these assays?
EBI2 antag: 11; PfHsp90 set2: -4; tim10-1 inh: 10; SKKanGAS inh: 0; tim23-1 inh: 0; TIM10 inh: -13

How did Cc1ccc(-c2cc3nc(-c4ccccc4)cc(NCCCO)n3n2)cc1 do in these assays?
EBI2 antag: 47*; EBI2 conf: 35; EBI2 ag: 0; bGal cs: -10

Results for COc1ccc(/C=C/C(=O)Nc2ccccc2)cc1OC ?
EBI2 antag: 0; PfHsp90 set2: 18; tim10-1 inh: -33; SKKanGAS inh: -8; tim23-1 inh: 40; TIM10 inh: 15
